PERK inhibitor: human PERK inhibition, primary cell-based screen | CHO PERK-DD fusion, SEAP luminescence translation reporter | inhibition, % at 5.6 µM | Q9NZJ5 | actives 0.17% (n = 220,000) | AID 1416;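 active means inhibition above the mean inhibition of all tested compounds plus 3 SD, set separately per screening campaign, cut at about 2.9% in these data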;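 further: PERK kinase domain activated by AP20187 dimerizer at 100 nM; 0% = DMSO with dimerizer and 100% = rapamycin at 8.4 µM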
NALP3 yeast inh: blocks the NALP3 inflammasome reconstituted in yeast. Yeast reconstituted NLRP3/ASC/caspase-1, beta-gal luminescence, 24 h. inhibition, % at 10 µM. actives 0.39% (n = 330,000);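 active means inhibition of 50% or more; inactive means inhibition below 50%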;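 further: plate controls were induced DMSO wells for no effect and uninduced yeast grown without galactose for full effect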
CR mimetic SO: caloric restriction mimetics inhibiting age-related superoxide in yeast; S. cerevisiae aged cells, superoxide DHE fluorescence; hits give low values; superoxide response (% of plate mean), % at 10 µM; actives 0.18% (n = 330,000);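 active means superoxide response under a set limit, about three screen SD below normal, cut at about 65% in these data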;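 further: yeast aged for seven days with compound at 30 °C before DHE staining; 100% = average MFI of all compound-treated wells on the plate with controls excluded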
NALP1 inh: NALP1 inhibition. S. cerevisiae NALP1/ASC/caspase-1 growth, X-gal OD620, 72 h. inhibition, % at 10 µM. AID 2071. actives 0.61% (n = 280,000); in the data active means inhibition mostly above about 24%, no sharp cut-off; inactive means mostly below about 32%
Rce1 inh: yeast Ras-converting enzyme inhibition; Q03530; yeast membranes, quenched prenylated peptide cleavage fluorescence; calls only; actives 0.27% (n = 290,000); AID 2563;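 active means fall in fluorescence gain of 50% or more versus controls, with final raw signal at or below 3038400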;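 further: plate controls were neutral control wells for no effect and wells lacking membranes for full effect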
V-ATPase pH: regulators of yeast V-ATPase proton transport | S. cerevisiae, pHLuorin cytosolic pH fluorescence | response, % at 10 µM | actives 0.37% (n = 350,000) | AID 504577; in the data active means response mostly above about 7.3%, no sharp cut-off; inactive means mostly below about 5.4%; further: actives read high
The depositor's hits bear a star. Most compounds without a hit are left out; they make up all but 1.6% or so of the library.

O=C(CCN1C(=O)COc2ccccc21)NCCN1CCN(c2ccccc2F)CC1 was read as PERK inhibitor -1, NALP3 yeast inh 25, CR mimetic SO 88, NALP1 inh 32*, Rce1 inh inactive and V-ATPase pH 4.
`O=C(/C=C/c1ccc(Cl)cc1)Nc1ccc(CN2CCOCC2)cc1` gave PERK inhibitor -1, NALP3 yeast inh 9, CR mimetic SO 76, NALP1 inh 20 and V-ATPase pH 1.
O=C(Nc1ccn(CCCNCc2cccc3ccccc23)c(=O)n1)OCc1ccccc1 was read as V-ATPase pH -4.
Nc1c(C(=O)Nc2cccc(C(=O)O)c2)sc2nc3c(cc12)CCCC3 was read as NALP3 yeast inh 20, CR mimetic SO 94, NALP1 inh 14, Rce1 inh active and V-ATPase pH 4.
Screening O=C(CCNC(=O)c1ccc([N+](=O)[O-])cc1)Nc1cc(C(F)(F)F)ccc1N1CCOCC1 returned V-ATPase pH 3.
`CCC(C)(C)NC(=O)Cc1ccc(OC)c(OC)c1` gave PERK inhibitor 0, NALP3 yeast inh 10, CR mimetic SO 113, NALP1 inh 9, Rce1 inh inactive and V-ATPase pH 1.
CSc1ncnc2c1ncn2CCCNCc1ccc(C)o1 was read as V-ATPase pH 0.
`CCOC(=O)c1cc([N+](=O)[O-])c([N+](=O)[O-])cc1NC(C)=O` gave PERK inhibitor 1, CR mimetic SO 94, NALP1 inh 46, Rce1 inh inactive and V-ATPase pH 15*.
Screening C=C1C(=O)C=C2CN(C(=O)c3ccccc3)[C@@](Cc3ccc(F)cc3)(C(=O)OC)[C@@H]12 returned PERK inhibitor -1, NALP3 yeast inh 31, CR mimetic SO 110, NALP1 inh 63*, Rce1 inh inactive and V-ATPase pH -11.
For CCOc1ccccc1C(=O)NC(C(=O)NCc1ccccc1OC)C(C)C (stereo unspecified) the results were PERK inhibitor 2, NALP3 yeast inh 14, CR mimetic SO 99, NALP1 inh 2, Rce1 inh inactive and V-ATPase pH 5.
Screening O=C1C=C(c2ccccc2)OC(c2ccccc2)O1 (stereo unspecified) returned PERK inhibitor 1, NALP3 yeast inh 1, CR mimetic SO 90, NALP1 inh 41*, Rce1 inh inactive and V-ATPase pH -3.
Screening CCN(Cc1ccccc1)S(=O)(=O)c1ccc(C(=O)N(CCCN(C)C)c2nc3cc(C)cc(C)c3s2)cc1 returned NALP3 yeast inh 23, CR mimetic SO 96, Rce1 inh active and V-ATPase pH -3.
`Cc1[nH]ccc2cc3nc4ccccc4c3cc12` gave V-ATPase pH -4.
O=C1CCCc2nc3c(cc21)C(O)Oc1ccccc1-3 (stereo unspecified) was read as PERK inhibitor 1, NALP3 yeast inh -7, CR mimetic SO 93, NALP1 inh 8, Rce1 inh inactive and V-ATPase pH 16*.
For CC[n+]1c(/C=C/c2c[nH]c3ccccc23)ccc2cc(C)ccc21 the results were PERK inhibitor -1, NALP3 yeast inh 33, NALP1 inh -4 and V-ATPase pH 8.2*.
`O=C(/C(=C/O)N=Nc1ccccc1)c1ccc(Cl)cc1` gave PERK inhibitor 2, NALP3 yeast inh 8, CR mimetic SO 91, NALP1 inh 26*, Rce1 inh inactive and V-ATPase pH 3.
For O=C(CN1CCN(c2ccccn2)CC1)Nc1cccc(S(=O)(=O)N2CCOCC2)c1 the results were PERK inhibitor 0, NALP3 yeast inh -5, CR mimetic SO 118, NALP1 inh 2, Rce1 inh inactive and V-ATPase pH -1.
`Cc1c2c(nc3ccccc13)CCC(C)C2` (stereo unspecified) gave PERK inhibitor 0, NALP3 yeast inh 23, CR mimetic SO 86, NALP1 inh 36*, Rce1 inh inactive and V-ATPase pH 0.
For C#CCN(C[C@@H]1[C@@H](OC(=O)NCC2CCCCC2)[C@@H](OC(=O)NCC2CCCCC2)Cn2c(=O)n(CCCCCC)c(=O)n21)S(=O)(=O)c1ccc(C)cc1 the results were V-ATPase pH 0.
Screening CCN1CCCC1CN(Cc1cc2ccc(C)cc2[nH]c1=O)C(=S)Nc1ccccc1C(=O)OC (stereo unspecified) returned PERK inhibitor 0, NALP3 yeast inh 26, CR mimetic SO 96, NALP1 inh 37*, Rce1 inh inactive and V-ATPase pH 0.
`OC(COc1ccccc1F)CN1CCC(Cc2ccccc2)CC1` (stereo unspecified) gave NALP3 yeast inh 28, CR mimetic SO 94, NALP1 inh 20, Rce1 inh inactive and V-ATPase pH 4.
For Cc1ccc(-n2nc(C)c3c(C)c(CCC(=O)NC(C)c4ccccc4)c(C)nc32)cc1 (stereo unspecified) the results were PERK inhibitor 0, NALP3 yeast inh 14, CR mimetic SO 107, NALP1 inh 39*, Rce1 inh inactive and V-ATPase pH -1.
`CC(C)C#Cc1cnc2c(c1)C(=O)N([C@@H](C)CO)C[C@@H](C)[C@H](CN(C)Cc1cccc(F)c1)O2` gave V-ATPase pH 3.
Screening CC(=O)Nc1ccc(S(=O)(=O)c2ccnc3cc(Cl)ccc23)cc1 returned V-ATPase pH 1.
For CCOC(=O)c1cccc(NS(=O)(=O)Cc2ccccc2)c1 the results were PERK inhibitor 1, NALP3 yeast inh 10, CR mimetic SO 108, NALP1 inh 44*, Rce1 inh inactive and V-ATPase pH 2.
`CCc1ccc(C#CC2=CC(=O)CC(C)(C)C2)cc1` gave V-ATPase pH 0.
For CCC(=O)n1nc(-c2ccc(OC)cc2)nc1N the results were PERK inhibitor 1, NALP3 yeast inh 6, CR mimetic SO 92, NALP1 inh 24*, Rce1 inh inactive and V-ATPase pH -7.
Screening O=C(NCCc1c[nH]c2ccccc12)OCCSS(=O)(=O)O returned PERK inhibitor 2, NALP3 yeast inh 13, CR mimetic SO 92, NALP1 inh 19, Rce1 inh active and V-ATPase pH -4.
For CC(=O)Nc1ccc(NC(=O)C(C)n2nc(C)c([N+](=O)[O-])c2C)cc1 (stereo unspecified) the results were PERK inhibitor 3.0*, NALP3 yeast inh 11, CR mimetic SO 104, NALP1 inh 4, Rce1 inh inactive and V-ATPase pH -2.
For O=C(Nc1ccn(CCCN2CCN(Cc3ccc(F)cc3)CC2)c(=O)n1)OCc1ccccc1 the results were V-ATPase pH -3.
CCOc1ccc(-c2c(C(=O)N/N=C/c3cccs3)nnn2-c2nonc2N)cc1 was read as NALP3 yeast inh 12, CR mimetic SO 113, NALP1 inh 22, Rce1 inh active and V-ATPase pH 7.

Screens deposited in PubChem by several laboratories.
